Our source for the Potency values is PubChem BioAssay (Tox21).

Results filed as inconclusive are left out. Entries that show only a call come without a potency. Active and inactive are the calls of the source. Calls come from the whole dose curve; as a rule, active = well fitted inhibition curve with a large enough effect in the repeat runs; inconclusive = weak or mixed curves; inactive = flat fitted curve, though single readings scatter.

The target of this experiment is Voltage-gated inwardly rectifying potassium channel KCNH2 (Homo sapiens) (UniProt Q12809). Briefly: Human Ether-a-go-go-Related Gene (hERG) channel small molecule antagonists: fluorescence cell-based qHTS assay (AID 1671200).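 Note: hERG-expressing U2OS cells given a thallium stimulus after FluxOR II dye loading; nearly all actives have a fitted effect of over 50% in size.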 The conditions noted are these: hERG-U2OS cells, FluxOR thallium flux fluorescence; series mostly up to 76.8 µM. In outline: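 Read-out: thallium influx as a surrogate for potassium, tracked as fluorescence (480 nm ex/540 nm em) every second for 2 min after Stimulus Buffer addition in dye-loaded hERG-U2OS cells.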
Voltage-gated inwardly rectifying potassium channel KCNH2 (Homo sapiens), sequence (Q12809 whole entry, looked up): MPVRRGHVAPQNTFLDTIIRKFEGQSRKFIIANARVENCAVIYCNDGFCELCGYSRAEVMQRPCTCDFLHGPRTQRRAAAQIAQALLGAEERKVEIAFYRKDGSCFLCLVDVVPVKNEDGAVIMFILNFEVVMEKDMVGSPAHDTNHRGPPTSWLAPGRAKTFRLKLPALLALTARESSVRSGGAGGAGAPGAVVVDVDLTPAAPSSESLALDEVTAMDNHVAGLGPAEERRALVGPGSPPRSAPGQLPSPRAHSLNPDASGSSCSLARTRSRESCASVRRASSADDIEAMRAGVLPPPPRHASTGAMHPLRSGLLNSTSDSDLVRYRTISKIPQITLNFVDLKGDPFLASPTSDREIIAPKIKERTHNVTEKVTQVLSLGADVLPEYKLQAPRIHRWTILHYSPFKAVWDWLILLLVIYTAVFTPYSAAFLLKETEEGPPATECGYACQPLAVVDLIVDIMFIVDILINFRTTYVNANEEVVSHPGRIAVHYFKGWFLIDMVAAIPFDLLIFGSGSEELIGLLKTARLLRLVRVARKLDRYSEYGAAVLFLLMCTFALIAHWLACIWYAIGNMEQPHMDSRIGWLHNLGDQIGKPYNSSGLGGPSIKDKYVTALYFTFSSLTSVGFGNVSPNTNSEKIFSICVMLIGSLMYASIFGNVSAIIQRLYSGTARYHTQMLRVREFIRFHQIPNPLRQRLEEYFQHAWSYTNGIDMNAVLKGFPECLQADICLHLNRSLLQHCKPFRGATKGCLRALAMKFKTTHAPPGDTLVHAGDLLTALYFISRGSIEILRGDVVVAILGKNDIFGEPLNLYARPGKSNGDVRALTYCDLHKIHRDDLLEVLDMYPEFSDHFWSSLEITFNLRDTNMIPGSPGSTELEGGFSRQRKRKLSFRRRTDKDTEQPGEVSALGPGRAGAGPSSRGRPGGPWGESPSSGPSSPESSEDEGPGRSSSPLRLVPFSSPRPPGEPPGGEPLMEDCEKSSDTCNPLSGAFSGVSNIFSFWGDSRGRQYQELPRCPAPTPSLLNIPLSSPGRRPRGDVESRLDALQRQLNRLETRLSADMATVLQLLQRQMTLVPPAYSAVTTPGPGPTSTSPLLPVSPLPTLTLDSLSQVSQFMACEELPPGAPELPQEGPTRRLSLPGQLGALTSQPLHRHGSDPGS
As to `C=CCOC(=O)C(=C)C`, the Potency result was “inactive”.
For the compound `CCCCCCOCCOCCO`, the Potency result was “inactive”.
Next, `NCCOCCO`: “inactive”.
For `NCCS(=O)(=O)O`, the Potency result is “inactive”.
On to `OC[C@@H](O)[C@@H](O[C@@H]1O[C@H](CO)[C@H](O)[C@H](O)[C@H]1O)[C@H](O)[C@@H](O)CO`, for which the Potency result was “inactive”.
Take `CCO[Si](CCCNC(N)=O)(OCC)OCC`: the Potency entry is “inactive”.
Consider `O=C(O)CCCCCCCCCCCC(=O)O`, for which the Potency result was “inactive”.
Next, `C[C@]12C=CC(=O)C=C1CC[C@H]1[C@@H]3C[C@@H](O)[C@](O)(C(=O)CO)[C@@]3(C)C[C@H](O)[C@@]12F`: “inactive”; `CN1CCOCC1`: “inactive”.
With `CC(C)[N+](C)(CCOC(=O)C1c2ccccc2Oc2ccccc21)C(C)C` the entry was “inactive”.
Next, `COC(=O)c1ccc(C)cc1`: “inactive”; `CC/C(=C(/CC)c1ccc(O)cc1)c1ccc(O)cc1`: “inactive”.
On to `O=C(O)CCCC(=O)O`, for which the Potency result was “inactive”.
Next, `O=C1OC2(c3ccccc31)c1cc(I)c(O)c(I)c1Oc1c2cc(I)c(O)c1I`: “inactive”; `c1ccc2ncccc2c1`: “inactive”; `CC(C)(Oc1ccc(Cl)cc1)C(=O)O`: “inactive”.
Next, `NC[C@H](O)c1ccc(O)c(O)c1`: “inactive”.
